Inconclusive results are not listed. Where a call stands in place of a potency, no number is given. A number with no mark means an inactive call. Activity calls are given as the source filed them. The call rests on the fitted dose curve; in most records, active means well fitted cell-killing curve with a large enough effect in the repeat runs; inconclusive means weak or mixed curves, or effect the other way; inactive means flat fitted curve, though single readings scatter.
Assay: Nuclear factor erythroid 2-related factor 2/antioxidant responsive element (Nrf2/ARE) small molecule agonists: qHTS cell viability counter screen in human keratinocytes (AID 1919968); further: nearly all actives have a fitted effect of over 55% in size
Conditions: KeratinoSens HaCaT ARE cells viability, CellTiter-Fluor, 24 h; series mostly up to 92.4 µM
Excerpt: U.S. Tox21 Program National Center for Advancing Translational Sciences [NCATS] Division of Preclinical Innovation [DPI] U.S. Environmental Protection Agency [EPA] National Institutes of Environmental Health Sciences [NIEHS] National Toxicology Program [NTP] U.S. Food and Drug Administration [FDA] Tox21 Assay Overview: Oxidative stress has been implicated in the pathogenesis of a variety of diseases ranging from cancer to neurodegeneration. The antioxidant response element (ARE) signaling pathway plays an important role in the amelioration of oxidative stress. The KeratinoSens (Givaudan, Switzerland) is an in vitro test method which quantifies luciferase induction as a measure of activation of Keap1-Nrf2-antioxidationt/electrophile response element (ARE) dependant pathway in HaCaT human keratinocytes stably transfected with a selectable plasmid. The KeratinoSens assay is a cell-based assay with a reporter cell line to detect potential skin sensitizers by their ability to induce the Nrf2/ARE-response. The activation of the report gene under culture conditions can be detected by ONE-Glo Luciferase Assay System (Promega, Madison, WI). This cell line has been used to screen the Tox21 10K compound library to identify agonists that induce oxidative stress. The cytotoxicity of the Tox21 compound library against the KS-ARE cell line was tested in parallel by measuring the cell viability using CellTiter- Fluor assay system (Promega, Madison, WI) in the same wells.
Tox21 Assay Protocol Summary: HaCaT derived cell line KeratinoSens were dispensed at 1,500 cells/5uL/well in 1536-well white wall/solid bottom plates using a Multidrop Combi (ThermoFisher Scientific, Waltham, MA) dispenser. After the assay plates were incubated at 37 C/5% CO2 for 5 h, 23 nL of compounds dissolved in DMSO, positive controls or DMSO only was transferred to the assay plate by a pintool workstation (Kalypsys, San Diego, CA). The plates were incubated at 37 C/5% CO2 for 23 h, followed by addition of 1uL/well of CellTiter-Fluor reagent into the assay plates using a Flying Reagent Dispenser (Aurora Discovery, San Diego, CA) for cell viability readout that measures cytotoxicity. After 1 h incubation at 37 C/5% CO2 the fluorescence intensity was measured using a ViewLux (PerkinElmer, Shelton, CT) plate reader.
For `CCCCCCCCCCCCCCCC(=O)OCC`, the Potency was “inactive”.
For `c1ccc(Cc2ccccc2)cc1`, the Potency was “inactive”.
In the case of `CC(=O)OCC(=O)[C@@]12OC(C)(C)O[C@@H]1C[C@H]1[C@@H]3C[C@H](F)C4=CC(=O)C=C[C@]4(C)[C@@]3(F)[C@@H](O)C[C@@]12C`, the Potency is reported as “inactive”.
With `C[Si](C)(C)O[Si](O)(O)O` the Potency was “inactive”.
For `COc1cc(OC)c2ccc(=O)oc2c1`, the Potency was “inactive”.
In the case of `NC(CSCC(=O)O)C(=O)O` (stereo not given), the Potency is reported as “inactive”.
In the case of `CCCOc1sc(C(=O)N2CCC(c3cc(CN)ccc3F)CC2)c(C)c1Br`, the Potency is reported as 17.7 µM (active).
In the case of `CCC(C)Nc1ccc(NC(C)CC)cc1` (stereo not given), the Potency is reported as 3.93 µM (active).
For `CC1(C)[C@H](C(=O)O)N2C(=O)C[C@H]2S1(=O)=O`, the Potency was “inactive”.
For `CC1=CC=C(C(C)C)CC1`, the Potency was “inactive”.
For `CCC(C)OC(=O)N1CCCCC1CCO` (stereo not given), the Potency was “inactive”.
With `CC(C)(C)c1ccc(-c2ccc(C(C)(C)C)cc2)cc1` the Potency was “inactive”.
For `OC(CN1CCC(Cc2ccc(F)cc2)CC1)c1ccc(Cl)cc1` (stereo not given), the Potency was 29.8 µM (active).
For `N=C(N)N1CCc2ccccc2C1`, the activity change, negative = cytotoxicity was 2.9% [at 8.39 µM].
For `SCCc1cnccn1`, the Potency was “inactive”.
With `[Cl][Bi]([Cl])([c]1ccccc1)([c]1ccccc1)[c]1ccccc1` the Potency was 6.08 µM (active).
In the case of `C=C(C)C(=O)OCc1ccccc1`, the Potency is reported as “inactive”.
For `C=CC(C)(CCC=C(C)C)OC(=O)CC(C)C` (stereo not given), the Potency was “inactive”.
With `CCCn1cc[n+](C)c1C` the Potency was “inactive”.
In the case of `CCCCC/C=C\C/C=C\CCCCCCCC(=O)NC(C)c1ccccc1` (stereo not given), the Potency is reported as “inactive”.
For `N#Cc1ccccc1O`, the Potency was “inactive”.
For `CCOC(=O)C1=C[C@]2(CC)CCCN3CCc4c(n1c1ccccc41)[C@@H]32`, the Potency was “inactive”.
With `COc1cc(C)cc(O)c1` the Potency was “inactive”.
For `CC(C)(C)c1cc(CO)cc(C(C)(C)C)c1O`, the Potency was “inactive”.
For `Cc1nnc(SCC2=C(C(=O)O)N3C(=O)[C@@H](NC(=O)Cn4cnnn4)[C@H]3SC2)s1`, the Potency was “inactive”.
With `CN(C)CCN(C)CCO` the Potency was “inactive”.
With `CN1CCC[C@@H]1c1cccnc1` the Potency was “inactive”.
For `CC(=O)Oc1ccc(C(=C2CCCCC2)c2ccc(OC(C)=O)cc2)cc1`, the Potency was “inactive”.
For `O=S(c1cc(Cl)cc(Cl)c1O)c1cc(Cl)cc(Cl)c1O`, the Potency was 23.7 µM (active).
For `c1ccc(B(c2ccccc2)c2ccccc2)cc1`, the Potency was “inactive”.
With `COc1cccc(CCc2ccccc2OCC(CN(C)C)OC(=O)CCC(=O)O)c1` (stereo not given) the Potency was “inactive”.
For `S=C(S)NCCNC(=S)S`, the Potency was “inactive”.
For `O=C(O)COc1nn(Cc2ccccc2)c2ccccc12`, the Potency was “inactive”.
In the case of `Nc1nc(N)c2nc(CNc3ccc(C(=O)N[C@@H](CCC(=O)O)C(=O)O)cc3)cnc2n1`, the Potency is reported as “inactive”.
For `CN(C)CCOc1ccccc1Cc1ccccc1`, the Potency was “inactive”.
For `Clc1ccc2nsnc2c1NC1=NCCN1`, the Potency was “inactive”.
With `Nc1c(Cl)cc(Cl)cc1[N+](=O)[O-]` the Potency was “inactive”.
With `C[C@H]1[C@@H](c2ccccc2)NC(=O)N1C` the Potency was “inactive”.
In the case of `Nc1ccccc1Nc1ccccc1`, the Potency is reported as 48.7 µM (active).
In the case of `O=[N+]([O-])c1ccc2ncccc2c1`, the Potency is reported as “inactive”.
Potency means the concentration at half of the fitted maximal effect.
